Source: PubChem BioAssay (NCATS)
Records with an inconclusive call do not appear. A number with no mark means an inactive call. Calls of active or inactive are those of the source. The call rests on the fitted dose curve; in most records, active means well fitted activation curve with a large enough effect; inconclusive means small, poorly fitted or top-dose-only effect; inactive means flat fitted curve, though single readings scatter.

Experiment: Primary redox qHTS assay for identification of artifact compounds. (AID 1845223)
Conditions: Amplex Red/HRP redox cycling with DTT, fluorescence; series mostly up to 53.8 µM
Source text: PI: Alexander Tropsha Ph.D.
UNC Eshelman School of Pharmacy
University of North Carolina, Chapel Hill, North Carolina
Hits from high-throughput screening (HTS) of chemical libraries are often false positives due to their interference with the assay detection technology. In response to this problem, we generated the largest publicly available library of chemical liabilities and developed a free webtool to predict HTS artifacts, both of which are described herein. More specifically, we generated, curated, and integrated HTS datasets for thiol reactivity, redox activity, and luciferase (firefly and nano) activity. Using these curated datasets, we developed and validated several Quantitative Structure-Interference Relationship (QSIR) models to predict nuisance behavior. […] These models were employed for virtual profiling of the National Center for Advancing Translational Science's (NCATS) in-house library, and 256 compounds for each assay were selected for the experimental validation of nuisance behavior. The BA for these external predictions ranged from 58 to 78% for compounds within the applicability domains of the models. […] The models developed in this study, along with aggregation models previously developed by our group (SCAM Detective) were implemented in "Liability Predictor," an online tool which may be used as part of chemical library design or for triaging HTS hits. Both the models and the curated datasets are publicly available at https://liability.mml.unc.edu/.
SEQUENCE No. (e.g., 1, 2, 3, etc.); […] (e.g., Cells, Incubation, Reagent, etc.); VALUE; DESCRIPTION.
1; Reagent; 3 uL; Amplex Red and HRP mixture.
2; Compounds and control; 16 nL; Kalypsis pin tool (Wako USA) equipped with a 1536-well pin head. […]
6; Detection; Fluorescence, ViewLux microplate reader, 525 nm excitation, 598 nm emission.
NOTES (numbers refer to Sequence numbers above)
1. 3 uL of a mixture containing Amplex Red (25 uM final concentration) and horseradish peroxidase (HRP; 250 mU/mL final concentration) in assay buffer (HBSS) was dispensed into all wells of a 1536-well assay plate (solid-bottom black plate; Greiner Bio One, Monroe, NC).
2. A Wako Pin-tool (Wako Automation, Richmond, VA) was used to transfer 16 nL of compounds (consisting of 7-plates in qHTS format, final concentration range 18.3 nM to 114 uM) or control DA3003 (final concentration range 1.22 nM to 40 uM).
3. 15 min. incubation at room temperature protected from light.
4. 1 uL of DTT (prepared fresh; final concentration 250 uM) was dispensed for a final assay volume of 4 uL.
5. Plates were centrifuged (121xg, 15 seconds) and incubated for 30 minutes at room temperature protected from light.
6. Samples were read for fluorescence (Ex/Em = 525(20)/598(25) nm) on a ViewLux CCD imager (PerkinElmer). Data were normalized to DMSO (0% activity) and DA3003 (10 uM final concentration; 100% activity) and the resulting percent inhibition data were fitted to a 4-parameter Hill equation using NCATS in-house software.
In the case of C[C@@H]1CN(Cc2ccc(F)cc2)[C@@H](C)CN1C(=O)c1cc2c(C(=O)C(=O)N(C)C)cn(C)c2cc1Cl, the outcome was “inactive”.
With CS(=O)(=O)c1ccc(C(=O)Nc2ccc(Cl)c(-c3ccccn3)c2)c(Cl)c1 the outcome was “inactive”.
In the case of CN(C)c1ccc(C2Nc3ccc4ccccc4c3C3=C2C(=O)CC(C)(C)C3)cc1Br (stereo not given), the outcome was “inactive”.
In the case of CNC(=O)c1ccccc1Sc1ccc2c(/C=C/c3ccccn3)n[nH]c2c1, the outcome was “inactive”.
In the case of COc1cc(F)c(F)c(Nc2ccc(I)cc2F)c1NS(=O)(=O)C1(C[C@H](O)CO)CC1, the outcome was “inactive”.
For CCc1cncnc1N1CCN(Cc2nc3ccc(C(F)(F)F)cc3[nH]2)CC1, the outcome was “inactive”.
In the case of O=C(Nc1cccnc1)N1CCC(Cc2cccc(Oc3ccc(C(F)(F)F)cn3)c2)CC1, the outcome was “inactive”.
In the case of O=c1[nH]c(-c2ccc(C(F)(F)F)cc2)nc2c1CSCC2, the outcome was “inactive”.
With OCCn1cc(-c2cnc3nnn(Cc4ccc5ncccc5c4)c3n2)cn1 the outcome was “inactive”.
With Cc1n[nH]c(C)c1Cc1sc2c(c1C(=O)N1C[C@H](O)CO1)c(=O)n(C)c(=O)n2CC(C)C the outcome was “inactive”.
In the case of CCc1cc(Nc2nccc(-c3c(-c4ccc(OC)c(C(=O)Nc5c(F)cccc5F)c4)nc4ccccn34)n2)c(OC)cc1N1CCC(N2CCN(S(C)(=O)=O)CC2)CC1, the outcome was “inactive”.
For CCCS(=O)(=O)Nc1ccc(F)c(C(=O)c2c[nH]c3ncc(-c4ccc(Cl)cc4)cc23)c1F, the outcome was “inactive”.
In the case of C#Cc1cccc(Nc2ncnc3cc(OCCOC)c(OCCOC)cc23)c1, the outcome was “inactive”.
In the case of COc1nc(-c2ccc3c(c2)OCO3)n(-c2ccc(NC(=O)CSc3ccccc3)cc2)n1, the outcome was “inactive”.
In the case of Clc1ccc(Nc2nnc(Cc3ccncc3)c3ccccc23)cc1, the outcome was “inactive”.
In the case of CC[C@@H](C)[C@H](NC(=O)[C@H](CC1CCCCC1)NC(=O)c1ccno1)C(=O)N1CCC2(CCc3ccccc32)CC1, the outcome was “inactive”.
With O=C(NOC[C@H](O)CO)c1ccc(F)c(F)c1Nc1ccc(I)cc1F the outcome was “inactive”.
With CNCc1ccc(-c2[nH]c3cc(F)cc4c3c2CCNC4=O)cc1 the outcome was “inactive”.
For S=C(NCc1ccc2c(c1)OCO2)N1CCN(c2ncnc3c2oc2ccccc23)CC1, the outcome was “inactive”.
With O=C1CCCC2=C1C(c1[nH]ncc1Cl)N=C(Nc1nc3ccccc3o1)N2 (stereo not given) the outcome was “inactive”.
Molecule CCN(CC)CCCC(C)Nc1ccnc2cc(Cl)ccc12 (stereo not given) has a redox activity (% of DA3003) of -9.33% [at 11.5 µM].
With CCC(C)n1ncn(-c2ccc(N3CCN(c4ccc(OC[C@H]5CO[C@](Cn6cncn6)(c6ccc(Cl)cc6Cl)O5)cc4)CC3)cc2)c1=O (stereo not given in full) the outcome was “inactive”.
For COc1cc(Oc2ccnc3cc(OC)c(OC)cc23)ccc1NC(=O)NC(C)c1nccs1 (stereo not given), the outcome was “inactive”.
For O=C(c1cc(Cc2n[nH]c(=O)c3ccccc23)ccc1F)N1CCN(C(=O)C2CC2)CC1, the outcome was “inactive”.
In the case of CCOc1cc(C(=O)Nc2ccc(Cl)c(-c3nc4ccccc4[nH]3)c2)cc(OCC)c1OCC, the outcome was “inactive”.
In the case of CN(C)C(=O)c1ccc(S(=O)(=O)c2ccc(NC(=O)[C@@](C)(O)C(F)(F)F)c(Cl)c2)cc1, the outcome was “inactive”.
For CCOc1ccn(-c2ccc(F)cc2)c(=O)c1C(=O)Nc1ccc(Oc2ccnc(N)c2Cl)c(F)c1, the outcome was “inactive”.
In the case of COc1cc(Nc2ncc3c(n2)-c2ccc(Cl)cc2C(c2c(F)cccc2OC)=NC3)ccc1C(=O)O, the outcome was “inactive”.
With CCCc1nn(C)c2c(=O)[nH]c(-c3cc(S(=O)(=O)N4CCN(C)CC4)ccc3OCC)nc12 the outcome was “inactive”.
For CCCS(=O)(=O)Nc1ccc(F)c(C(=O)c2c[nH]c3ncc(Cl)cc23)c1F, the outcome was “inactive”.
For C[C@H](NC(=O)Cc1cc(F)cc(F)c1)C(=O)N[C@@H]1C(=O)N(C)c2ccccc2-c2ccccc21, the outcome was “inactive”.
With CNC(=O)c1ccc(C)c(-n2c(C)cc(OCc3ccc(F)cc3F)c(Br)c2=O)c1 the outcome was “inactive”.
For CN(C(=O)c1ccc(F)cc1C(F)(F)F)C1CCN(c2nnc(-c3ccnn3C)c3ccccc23)CC1, the outcome was “inactive”.
With CC(C)(N)C(=O)N[C@H](COCc1ccccc1)C(=O)N1CCC2(CC1)CN(S(C)(=O)=O)c1ccccc12 the outcome was “inactive”.
In the case of Cc1cc(SCc2sc(-c3ccc(C(F)(F)F)cc3)nc2C)ccc1OCC(=O)O, the outcome was “inactive”.
For COc1cc2nccc(Oc3ccc(NC(=O)NC4CC4)c(Cl)c3)c2cc1C(N)=O, the outcome was “inactive”.
For Cc1ccnc(NS(=O)(=O)c2ccc(NC(=O)Nc3ccc(S(=O)(=O)Nc4nccc(C)n4)cc3)cc2)n1, the outcome was “inactive”.
With COc1ccc(CCN2CCN(CCCc3ccccc3)CC2)cc1OC the outcome was “inactive”.
CC[C@H](Nc1ncnc2nc[nH]c12)c1nc2cccc(F)c2c(=O)n1-c1ccccc1 showed a redox activity (% of DA3003) of 6.84% [at 11.5 µM].
In the case of COc1c(Cl)cc2c([nH]c3cnccc32)c1NC(=O)c1cccnc1C, the outcome was “inactive”.
